# Results reported in PubChem BioAssay (Tox21).
# Records with an inconclusive call do not appear. Where a call stands in place of a potency, no number is given. A structure can be active in one record and inactive in another. Calls of active or inactive are those of the source. Calls come from the whole dose curve; as a rule, active = well fitted activation curve with a large enough effect in the repeat runs; inconclusive = weak or mixed curves; inactive = flat fitted curve, though single readings scatter.
# Assay: A CellTox Green Cytotoxicity Assay to monitor cytotoxicity in HEK293 cells - 32 hour (AID 1224881); note: nearly all actives have a fitted effect of over 40% in size; note: potency is the fitted concentration of half-maximal effect
# Details: CellTox Green fluorescence; series mostly up to 76.8 µM; cytotoxicity increase: at the top concentration
# In short: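 Homogeneous no-lysis format: HEK293 cell suspension mixed with CellTox Green reagent, seeded, incubated 5 h at 37 C/5% CO2, then dosed by pintool with compound in DMSO.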
SMILES,Potency,cytotoxicity increase
Cc1cc(CC(=O)O)n(C)c1C(=O)c1ccc(Cl)cc1,inactive,
Cc1ccccc1C=O,inactive,
C[n+]1ccn(CCO)c1,inactive,
CCCN(CCC)C(=O)SCC,inactive,
C1CCCNCC1,inactive,
NCCNCCNCCN,inactive,
COC(=O)/C=C\C(=O)OC,inactive,
C=CC(=O)NCOCCCC,,2.52% (inactive)
CS(=O)(=O)c1ccc(Cl)cc1,inactive,
OCC(O)CS (stereo unspecified),inactive,
NC1CCCCC1N (stereo unspecified),inactive,
CC(C)=CCC/C(C)=C/C=O,inactive,
O=C(NCC1CCCCN1)c1cc(OCC(F)(F)F)ccc1OCC(F)(F)F (stereo unspecified),inactive,
CCCCCNCCCCC,inactive,
Cc1ccc(C)c(S(=O)(=O)O)c1,inactive,
C=C(CC(=O)O)C(=O)O,inactive,
CCn1cc(C(=O)O)c(=O)c2cc3c(cc21)OCO3,inactive,
C=C1C[C@]23C[C@@]1(O)CC[C@H]2[C@@]12C=C[C@H](O)[C@@](C)(C(=O)O1)[C@H]2[C@@H]3C(=O)O,inactive,
CC(=O)OCc1ccc2c(c1)OCO2,inactive,

SMILES,Potency,cytotoxicity increase
CCCOC(=O)NCCCN(C)C,inactive,
CN1Cc2c(N)cccc2C(c2ccccc2)C1 (stereo unspecified),inactive,
O=c1n(CCCN2CCN(c3cccc(Cl)c3)CC2)nc2ccccn12,inactive,
Cc1ccccc1Cl,inactive,
NC(N)=S,inactive,
CC(C)(CO)CO,inactive,
COC(=O)OC,inactive,
CC1(C)C(=O)N(Cl)C(=O)N1Cl,inactive,
CC(C)(C)NC[C@H](O)COc1nsnc1N1CCOCC1,,-17.6% (inactive)
Cc1cccc(C)c1[N+](=O)[O-],inactive,
CC(CN1c2ccccc2Sc2ccccc21)N(C)C (stereo unspecified),54.9 µM (active) and inactive,
O=C(c1ccccc1)c1ccc(O)c(O)c1O,inactive,
O=C1OC(=O)c2c(Cl)c(Cl)c(Cl)c(Cl)c21,inactive,
OCc1ccc(Cl)cc1Cl,inactive,
O=C1O[C@H]([C@H](O)CO)C(O)=C1O,inactive,
OCCOCCOCCOCCOCCO,inactive,
CCN(CC)CCNC(=O)c1ccc(N)cc1,inactive,
COCN(COC)c1nc(N(COC)COC)nc(N(COC)COC)n1,inactive,
CC(=O)OCCC(C)C,inactive,

# Assay: A CellTox Green Cytotoxicity Assay to monitor cytotoxicity in HepG2 cells - 0 hour (AID 1224882); note: nearly all actives have a fitted effect of over 35% in size
# Details: CellTox Green fluorescence; series mostly up to 76.8 µM; cytotoxicity: at the top concentration
# In short: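 Fluorescent DNA-binding dye, 600 HepG2 cells/well, 5 h preincubation then compound in DMSO; same plates read at 0–40 h, 37 C.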
SMILES,Potency,cytotoxicity
Cc1cc(CC(=O)O)n(C)c1C(=O)c1ccc(Cl)cc1,inactive,
Cc1ccccc1C=O,inactive,
C[n+]1ccn(CCO)c1,inactive,
CCCN(CCC)C(=O)SCC,inactive,
C1CCCNCC1,inactive,
NCCNCCNCCN,,-10.3% (inactive)
COC(=O)/C=C\C(=O)OC,inactive,
C=CC(=O)NCOCCCC,inactive,
CS(=O)(=O)c1ccc(Cl)cc1,inactive,
OCC(O)CS (stereo unspecified),inactive,
NC1CCCCC1N (stereo unspecified),inactive,
CC(C)=CCC/C(C)=C/C=O,inactive,
O=C(NCC1CCCCN1)c1cc(OCC(F)(F)F)ccc1OCC(F)(F)F (stereo unspecified),inactive,
CCCCCNCCCCC,inactive,
Cc1ccc(C)c(S(=O)(=O)O)c1,inactive,
C=C(CC(=O)O)C(=O)O,inactive,
CCn1cc(C(=O)O)c(=O)c2cc3c(cc21)OCO3,inactive,
C=C1C[C@]23C[C@@]1(O)CC[C@H]2[C@@]12C=C[C@H](O)[C@@](C)(C(=O)O1)[C@H]2[C@@H]3C(=O)O,inactive,
CC(=O)OCc1ccc2c(c1)OCO2,inactive,

SMILES,Potency,cytotoxicity
CCCOC(=O)NCCCN(C)C,inactive,
CN1Cc2c(N)cccc2C(c2ccccc2)C1 (stereo unspecified),inactive,
O=c1n(CCCN2CCN(c3cccc(Cl)c3)CC2)nc2ccccn12,inactive,
Cc1ccccc1Cl,inactive,
NC(N)=S,inactive,
CC(C)(CO)CO,inactive,
COC(=O)OC,inactive,
CC1(C)C(=O)N(Cl)C(=O)N1Cl,inactive,
CC(C)(C)NC[C@H](O)COc1nsnc1N1CCOCC1,inactive,
Cc1cccc(C)c1[N+](=O)[O-],inactive,
CC(CN1c2ccccc2Sc2ccccc21)N(C)C (stereo unspecified),inactive,
O=C(c1ccccc1)c1ccc(O)c(O)c1O,inactive,
O=C1OC(=O)c2c(Cl)c(Cl)c(Cl)c(Cl)c21,inactive,
OCc1ccc(Cl)cc1Cl,inactive,
O=C1O[C@H]([C@H](O)CO)C(O)=C1O,inactive,
OCCOCCOCCOCCOCCO,inactive,
CCN(CC)CCNC(=O)c1ccc(N)cc1,inactive,
COCN(COC)c1nc(N(COC)COC)nc(N(COC)COC)n1,inactive,
CC(=O)OCCC(C)C,inactive,
